Values joined by “and” are separate entries in the source; they are usually repeats but may differ in a detail not shown here. Equal entries are not always repeated. Results filed as inconclusive are left out. Active and inactive are the calls of the source. Unless noted, the call rests on the fitted dose curve.
What was measured:
[1] = target: Glucocorticoid receptor (Homo sapiens) (UniProt P04150); test: qHTS assay for small molecule agonists of glucocorticoid receptor signaling (AID 588532; active means well fitted curve in the direction sought with a large enough effect in the signal ratio, with a control signal flat; the % refers to the signal ratio;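 further: 100% = dexamethasone at 0.1 µM and 0% = DMSO only wells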); settings: HeLa MMTV-bla, beta-lactamase ratio, agonist, 18 h; activation: stronger effect = higher value, percent of dexamethasone control, DMSO zero
Sequence of Glucocorticoid receptor (Homo sapiens) (P04150 whole entry, looked up): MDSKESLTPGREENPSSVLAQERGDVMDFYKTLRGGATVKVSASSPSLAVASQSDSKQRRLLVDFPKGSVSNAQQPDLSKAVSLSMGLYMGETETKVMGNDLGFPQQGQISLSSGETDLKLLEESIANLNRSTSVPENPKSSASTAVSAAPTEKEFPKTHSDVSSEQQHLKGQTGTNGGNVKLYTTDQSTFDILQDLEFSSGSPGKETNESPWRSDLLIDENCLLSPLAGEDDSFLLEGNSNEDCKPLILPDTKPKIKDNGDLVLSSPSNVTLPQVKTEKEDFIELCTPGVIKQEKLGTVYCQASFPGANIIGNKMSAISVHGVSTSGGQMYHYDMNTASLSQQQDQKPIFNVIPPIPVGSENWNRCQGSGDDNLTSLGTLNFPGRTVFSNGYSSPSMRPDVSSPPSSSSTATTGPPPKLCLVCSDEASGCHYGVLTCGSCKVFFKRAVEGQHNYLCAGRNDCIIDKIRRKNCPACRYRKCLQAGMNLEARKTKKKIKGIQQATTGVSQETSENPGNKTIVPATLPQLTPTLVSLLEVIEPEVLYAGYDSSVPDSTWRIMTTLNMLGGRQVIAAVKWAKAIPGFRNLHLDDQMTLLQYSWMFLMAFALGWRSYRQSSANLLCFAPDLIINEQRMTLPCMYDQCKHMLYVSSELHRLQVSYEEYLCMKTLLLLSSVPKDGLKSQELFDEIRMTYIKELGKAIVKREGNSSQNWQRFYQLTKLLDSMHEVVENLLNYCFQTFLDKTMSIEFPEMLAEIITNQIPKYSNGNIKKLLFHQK
How it was run: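 HeLa GRE-bla reporter cells; 18 h compound exposure at 37 C; 2 h CCF4 loading at room temperature; fluorescence at 460 and 530 nm; EC50 by Hill equation.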

[2] = target: Glucocorticoid receptor (Homo sapiens) (UniProt P04150); test: qHTS assay for small molecule antagonists of glucocorticoid receptor signaling (AID 588533; active means well fitted inhibition curve with a large enough effect in the signal ratio, with a control signal flat, not every such curve was filed as active; the % refers to the signal ratio; further: on the % scale 0 is the no-effect control and ±100 the full control effect)
How it was run: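 Antagonist-mode qHTS: compound titrations added to GRE-bla HeLa cells, then dexamethasone 2 nM final; 18 h, 37 C. CCF4 FRET fluorescence normalized to dexamethasone and DMSO; IC50 from Hill fit.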

[3] = target: Peroxisome proliferator-activated receptor delta (Homo sapiens) (UniProt Q03181); test: qHTS assay for small molecule agonists of peroxisome proliferator-activated receptor delta signaling (AID 588534);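 further: 0% = DMSO basal wells and 100% = positive control agonist at 10 µM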
Sequence of Peroxisome proliferator-activated receptor delta (Homo sapiens) (Q03181 whole entry, looked up): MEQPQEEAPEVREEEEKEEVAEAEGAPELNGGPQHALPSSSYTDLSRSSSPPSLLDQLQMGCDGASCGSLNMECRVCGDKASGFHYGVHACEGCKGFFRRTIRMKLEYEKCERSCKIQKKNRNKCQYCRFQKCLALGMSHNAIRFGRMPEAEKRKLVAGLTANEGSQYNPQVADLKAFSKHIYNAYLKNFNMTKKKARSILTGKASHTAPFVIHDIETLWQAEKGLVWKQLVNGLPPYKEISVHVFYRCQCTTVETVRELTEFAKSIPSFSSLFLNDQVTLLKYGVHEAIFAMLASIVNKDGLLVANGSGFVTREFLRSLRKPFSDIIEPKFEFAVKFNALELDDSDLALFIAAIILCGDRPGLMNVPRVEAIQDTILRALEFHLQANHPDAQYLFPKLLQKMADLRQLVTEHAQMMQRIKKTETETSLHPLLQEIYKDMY
How it was run: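 EC50 and efficacy values derive from Hill fits of a concentration series in a beta-lactamase reporter cell assay. Exposure is 18 hrs at 37 C, with CCF4 fluorescence as the readout.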

[4] = qHTS assay for small molecule antagonists of peroxisome proliferator-activated receptor delta signaling (AID 588535; active means well fitted inhibition curve with a large enough effect in the signal ratio, with a control signal flat, not every such curve was filed as active; the % refers to the signal ratio;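 on max response: cells co-treated with a PPAR-delta agonist as stimulator during compound exposure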); settings: HEK293T PPARd-UAS-bla, beta-lactamase FRET ratio, 18 h; 460 nm channel
How it was run: (§1)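 Beta-lactamase reporter read-out (405 nm excitation, 460/530 nm emission) after CCF4 loading for 2 hrs at RT. HEK293T PPAR-delta-UAS-bla cells, 2% charcoal/dextran FBS, compounds for 18 hrs at 37 C. Hill fit gave IC50 and efficacy.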

[5] = target: Peroxisome proliferator-activated receptor delta (Homo sapiens) (UniProt Q03181); test: as above
How it was run: as §1

[6] = target: Vitamin D3 receptor (Homo sapiens) (UniProt P11473); test: qHTS assay for small molecule antagonists of vitamin D receptor signaling (AID 588541);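 further: receptor activated by calcitriol during compound treatment; series mostly up to about 77 µM; on the % scale 0 is the no-effect control and ±100 the full control effect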
Sequence of Vitamin D3 receptor (Homo sapiens) (P11473 whole entry, looked up): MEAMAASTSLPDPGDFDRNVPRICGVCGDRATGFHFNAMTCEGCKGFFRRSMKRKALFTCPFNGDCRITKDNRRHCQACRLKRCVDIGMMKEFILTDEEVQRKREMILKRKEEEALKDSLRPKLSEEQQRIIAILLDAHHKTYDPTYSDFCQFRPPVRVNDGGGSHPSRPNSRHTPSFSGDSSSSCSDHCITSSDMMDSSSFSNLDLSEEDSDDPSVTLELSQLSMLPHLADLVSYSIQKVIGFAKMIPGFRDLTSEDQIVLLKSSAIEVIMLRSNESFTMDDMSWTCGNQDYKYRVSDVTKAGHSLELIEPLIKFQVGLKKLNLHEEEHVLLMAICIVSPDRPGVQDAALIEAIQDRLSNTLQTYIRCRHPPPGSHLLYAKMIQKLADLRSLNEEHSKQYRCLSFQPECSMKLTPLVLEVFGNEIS
How it was run: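 VDR-UAS-bla HEK293T cells in 2% charcoal-stripped FBS were stimulated with 1-alpha,25-dihydroxyvitamin D3 (3 nM final) plus compound for 16 h at 37 C. The beta-lactamase CCF4 readout was normalized to 50 nM agonist and DMSO, and Hill fits gave IC50.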

[7] = target: Vitamin D3 receptor (Homo sapiens) (UniProt P11473); test: qHTS assay for small molecule agonists of vitamin D receptor signaling (AID 588543);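 further: 0% = DMSO basal and 100% = reference agonist control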
How it was run: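 Reporter cells (HEK293T, VDR-UAS-bla) were seeded in medium with 2% charcoal-stripped serum and incubated 5 h, then compounds in concentration series were added for 16 h at 37 °C. Stimulation was scaled between DMSO basal and 50 nM 1α,25-dihydroxyvitamin D3.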

[8] = qHTS assay for small molecule agonists of retinoid X receptor alpha signaling (AID 588544); settings: HEK293T RXRa-UAS-bla, beta-lactamase reporter, 18 h; 530 nm emission;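 on activation: 0% = DMSO basal wells and 100% = reference agonist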
[9] = target: Retinoic acid receptor RXR-alpha (Homo sapiens) (UniProt P19793); test: as above
Sequence of Retinoic acid receptor RXR-alpha (Homo sapiens) (P19793 whole entry, looked up): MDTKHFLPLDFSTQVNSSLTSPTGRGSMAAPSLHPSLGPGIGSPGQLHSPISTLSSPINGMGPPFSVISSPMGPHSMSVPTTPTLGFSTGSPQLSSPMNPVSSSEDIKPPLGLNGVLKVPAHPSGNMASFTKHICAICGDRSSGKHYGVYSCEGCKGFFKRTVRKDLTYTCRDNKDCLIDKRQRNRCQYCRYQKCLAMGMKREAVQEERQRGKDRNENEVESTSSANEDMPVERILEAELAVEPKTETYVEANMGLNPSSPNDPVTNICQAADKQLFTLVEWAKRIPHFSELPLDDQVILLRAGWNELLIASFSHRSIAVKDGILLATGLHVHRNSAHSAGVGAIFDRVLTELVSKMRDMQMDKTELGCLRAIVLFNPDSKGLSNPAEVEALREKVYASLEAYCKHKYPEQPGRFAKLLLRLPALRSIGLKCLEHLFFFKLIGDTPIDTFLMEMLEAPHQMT

[10] = target: Thyroid hormone receptor beta (Homo sapiens) (UniProt P10828); test: qHTS assay for small molecule agonists of thyroid hormone receptor beta signaling (AID 588545)
Sequence of Thyroid hormone receptor beta (Homo sapiens) (P10828 whole entry, looked up): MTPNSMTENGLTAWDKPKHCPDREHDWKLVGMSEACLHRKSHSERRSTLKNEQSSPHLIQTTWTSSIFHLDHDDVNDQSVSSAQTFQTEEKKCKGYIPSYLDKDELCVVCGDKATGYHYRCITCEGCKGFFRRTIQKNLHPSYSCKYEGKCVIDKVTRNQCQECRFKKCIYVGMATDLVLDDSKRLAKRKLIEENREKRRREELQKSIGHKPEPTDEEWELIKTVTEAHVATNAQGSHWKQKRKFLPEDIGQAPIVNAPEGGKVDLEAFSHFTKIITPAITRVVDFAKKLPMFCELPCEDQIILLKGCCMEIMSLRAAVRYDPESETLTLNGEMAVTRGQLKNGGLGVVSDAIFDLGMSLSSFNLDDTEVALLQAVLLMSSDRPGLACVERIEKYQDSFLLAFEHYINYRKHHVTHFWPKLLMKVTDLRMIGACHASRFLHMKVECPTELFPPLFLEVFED
How it was run: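 Agonist activity was read as beta-lactamase CCF4 fluorescence (405 ex, 460/530 em), scaled between DMSO (0%) and 10 nM T3 (100%), then Hill-fitted for EC50 and efficacy. HEK 293 TR-UAS-bla cells in 2% charcoal/dextran FBS medium were exposed 18 h at 37 C.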

[11] = qHTS assay for small molecule antagonists of retinoid X receptor alpha signaling (AID 588546; active means well fitted inhibition curve with a large enough effect in the signal ratio, with a control signal flat, not every such curve was filed as active; the % refers to the signal ratio;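 further: cells stimulated with 9-cis-retinoic acid as agonist; on the % scale 0 is the no-effect control and ±100 the full control effect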); settings: HEK293T RXRa-UAS-bla, beta-lactamase ratio, antagonist mode; measured here: W530 green channel, cytotoxicity proxy
How it was run: (§2)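 Beta-lactamase reporter inhibition, read as CCF4 fluorescence ratio (ex 405, em 460/530 nm) after 2 h at RT. HEK293T UAS-bla cells, 2500/well, were stimulated with 9-cis-RA at 500 or 100 nM final alongside test compound for 18 h at 37 C.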

[12] = target: Retinoic acid receptor RXR-alpha (Homo sapiens) (UniProt P19793); test: as above; settings: HEK293T RXRa-UAS-bla, beta-lactamase ratio, antagonist mode
How it was run: as §2

[13] = qHTS assay for small molecule activators of the p53 signaling pathway (AID 651743; active means well fitted activation curve with a large enough effect in the signal ratio, not every such curve was filed as active; the % refers to the signal ratio; further: series mostly up to about 92 µM; % of control where 0% means no effect); settings: HCT-116 p53RE-bla, beta-lactamase FRET ratio, 16 h; activation: stronger effect = higher value
How it was run: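 Reporter: beta-lactamase driven by p53 response elements, stably integrated in HCT-116 cells. Cells seeded at 4,000/well, 5 h preincubation, compound (DMSO) 16 h at 37 C; B/G FRET substrate 2 h RT; fluorescence intensity read.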

[14] = qHTS assay for small molecule activators of the nuclear factor-kappa B (NF-kB) signaling pathway (AID 651749; active means well fitted activation curve with a large enough effect in the signal ratio; the % refers to the signal ratio; further: series mostly up to about 77 µM; % of control where 0% means no effect); settings: NF-kB-bla ME-180 cells, beta-lactamase FRET ratio, 16 h; activation: stronger effect = higher value
How it was run: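 NF-kB-bla ME-180 cells, 2,000/well; 23 nL compound or DMSO pinned; 16 hr, 37C/5% CO2; beta-lactamase FRET read-out.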

[15] = target: Peroxisome proliferator-activated receptor alpha (Homo sapiens) (UniProt Q07869); test: qHTS assay for small molecule agonists of the peroxisome proliferator-activated receptor alpha (PPARalpha) signaling pathway (AID 651778; active means well fitted curve in the direction sought with a large enough effect; an effect the other way counts as inactive or inconclusive; further: % of control where 0% means no effect); settings: PathHunter PPARalpha complementation, chemiluminescence, 6 h; max response: stronger effect = higher value
Sequence of Peroxisome proliferator-activated receptor alpha (Homo sapiens) (Q07869 whole entry, looked up, the tested form may be a part): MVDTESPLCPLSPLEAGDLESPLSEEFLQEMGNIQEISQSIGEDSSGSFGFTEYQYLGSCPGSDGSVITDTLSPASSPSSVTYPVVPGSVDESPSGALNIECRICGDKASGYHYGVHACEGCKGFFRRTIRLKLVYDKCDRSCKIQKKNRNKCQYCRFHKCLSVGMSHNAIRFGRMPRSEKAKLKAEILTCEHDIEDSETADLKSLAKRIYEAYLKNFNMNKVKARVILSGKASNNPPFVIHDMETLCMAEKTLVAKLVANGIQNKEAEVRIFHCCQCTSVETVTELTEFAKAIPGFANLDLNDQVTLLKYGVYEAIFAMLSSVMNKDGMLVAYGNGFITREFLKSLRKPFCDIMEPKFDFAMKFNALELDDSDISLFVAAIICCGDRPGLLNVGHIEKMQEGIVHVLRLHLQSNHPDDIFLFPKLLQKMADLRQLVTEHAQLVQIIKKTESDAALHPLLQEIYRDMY
How it was run: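 Enzyme-fragment complementation assay in which ligand-bound PPARalpha translocates and forms an active enzyme that generates chemiluminescence. Cells were plated overnight, exposed to compound for 6 hr at 37 C, and then given detection reagent for 60 min at room temperature.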

[16] = qHTS assay for small molecule agonists of the antioxidant response element (ARE) signaling pathway measured by Nrf2-dependant transcriptional activity (AID 720636; active means well fitted curve in the direction sought with a large enough effect in the repeat runs; an effect the other way counts as inactive or inconclusive;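 further: HepG2 cells with an ARE-driven luciferase reporter; % of control where 0% means no effect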)
How it was run: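 Cells: ARE-luc HepG2 with Nrf2-responsive luciferase. Medium contained 1% dialyzed FBS. Compound exposure lasted 16 hr at 37 C and 5% CO2, followed by ONE-Glo luciferase detection.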

[17] = qHTS assay for small molecule agonists of the antioxidant response element (ARE) signaling pathway measured by Nrf2-dependant transcriptional activity - cell viability counter screen (AID 720653; active means well fitted curve in the direction sought with a large enough effect in the repeat runs; an effect the other way counts as inactive or inconclusive; further: on the % scale 0 is the no-effect control and ±100 the full control effect); settings: ARE-bla HepG2 viability, CellTiter-Glo ATP luminescence, 16 h; max response: stronger effect = lower value
How it was run: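 ARE-bla HepG2 cells treated with compounds for 16 h at 37C; this counter screen measures viability as intracellular ATP by CellTiter-Glo luminescence after 30 min at room temperature.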

[18] = qHTS assay for cell viability of HEK293 cells (AID 743288; active means well fitted curve in the direction sought with a large enough effect; an effect the other way counts as inactive or inconclusive; further: on the % scale 0 is the no-effect control and ±100 the full control effect; nearly all actives have a fitted effect of over 50% in size); settings: ATP luminescence (CellTiter-Glo), 18 h; max response: stronger effect = lower value
How it was run: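 Viable-cell counts were inferred from luciferase-based ATP content in HEK293 cells seeded at 2,000/well, pre-incubated ≥5 h, then dosed with DMSO-solubilised compounds for 18 h at 37 C.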

[19] = qHTS assay for cell viability of the p53RE-bla HCT-116 cell line (AID 743292; active means well fitted curve in the direction sought with a large enough effect; an effect the other way counts as inactive or inconclusive; further: on the % scale 0 is the no-effect control and ±100 the full control effect; nearly all actives have a fitted effect of over 55% in size)
How it was run: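 HCT-116 p53RE-bla cells seeded 4,000/well; 5 h at 37 C; compound (DMSO) added; 16 h at 37 C; CellTiter-Glo added, 30 min RT; luminescence read.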

[20] = target: Nuclear receptor subfamily 1 group I member 2 (Rattus norvegicus) (UniProt Q9R1A7); test: qHTS assay for small molecule activators of the rat pregnane X receptor (rPXR) signaling pathway (AID 651751; call rule not given here; further: 0% is about no effect); settings: rPXR reporter cells, luciferase (One-Glo), 24 h
Sequence of Nuclear receptor subfamily 1 group I member 2 (Rattus norvegicus) (Q9R1A7 whole entry, looked up): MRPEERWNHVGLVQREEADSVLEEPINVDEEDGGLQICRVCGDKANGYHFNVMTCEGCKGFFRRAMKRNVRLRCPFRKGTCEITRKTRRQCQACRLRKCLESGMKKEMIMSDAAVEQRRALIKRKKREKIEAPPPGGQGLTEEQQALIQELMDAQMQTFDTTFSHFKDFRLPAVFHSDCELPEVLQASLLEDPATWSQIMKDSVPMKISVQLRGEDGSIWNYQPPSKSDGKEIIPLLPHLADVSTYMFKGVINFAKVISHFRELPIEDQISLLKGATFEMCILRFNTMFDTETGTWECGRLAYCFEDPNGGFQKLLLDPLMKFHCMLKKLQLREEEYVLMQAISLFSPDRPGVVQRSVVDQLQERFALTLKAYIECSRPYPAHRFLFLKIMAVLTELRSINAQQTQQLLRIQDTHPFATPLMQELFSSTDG

[21] = qHTS assay for small molecule activators of the human pregnane X receptor (PXR) signaling pathway (AID 720659; call rule not given here; further: 0% is about no effect)
[22] = target: Peroxisome proliferator-activated receptor gamma (Homo sapiens) (UniProt P37231); test: qHTS assay for small molecule agonists of peroxisome proliferator-activated receptor gamma signaling (AID 588536; active means well fitted curve in the direction sought with a large enough effect in the signal ratio, with a control signal flat, not every such curve was filed as active; the % refers to the signal ratio;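 further: 0% = DMSO basal wells and 100% = rosiglitazone at 2 µM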)
Sequence of Peroxisome proliferator-activated receptor gamma (Homo sapiens) (P37231 whole entry, looked up): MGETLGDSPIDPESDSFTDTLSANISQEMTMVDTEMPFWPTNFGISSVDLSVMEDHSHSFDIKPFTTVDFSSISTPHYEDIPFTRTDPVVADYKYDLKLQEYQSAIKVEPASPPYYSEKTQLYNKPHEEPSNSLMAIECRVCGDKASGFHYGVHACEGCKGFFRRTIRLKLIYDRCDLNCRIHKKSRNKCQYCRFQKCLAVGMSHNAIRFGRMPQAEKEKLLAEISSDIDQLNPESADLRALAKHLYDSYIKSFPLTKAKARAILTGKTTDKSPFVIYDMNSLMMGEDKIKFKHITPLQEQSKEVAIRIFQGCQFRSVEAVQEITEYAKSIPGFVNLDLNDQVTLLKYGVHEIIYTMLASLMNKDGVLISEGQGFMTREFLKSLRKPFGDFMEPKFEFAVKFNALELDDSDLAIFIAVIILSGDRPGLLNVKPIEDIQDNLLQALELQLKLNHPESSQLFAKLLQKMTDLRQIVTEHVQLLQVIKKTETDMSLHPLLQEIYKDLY
How it was run: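 Using GeneBLAzer HEK293 cells, response was quantified by CCF4 fluorescence and normalized between basal DMSO (0%) and rosiglitazone 2 uM (100%); curves yielded half-maximal stimulation concentration and efficacy.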

[23] = target: Peroxisome proliferator-activated receptor gamma (Homo sapiens) (UniProt P37231); test: qHTS assay for small molecule antagonists of peroxisome proliferator-activated receptor gamma signaling (AID 588537; active means well fitted inhibition curve with a large enough effect in the signal ratio, with a control signal flat, not every such curve was filed as active; the % refers to the signal ratio;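 further: reporter cells co-stimulated with 50 nM rosiglitazone agonist during compound treatment; % of control where 0% means no effect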)
How it was run: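 Read-out: CCF4 fluorescence (ex 405, em 460/530 nm) after 2 h at RT. Cells were HEK293 carrying a UAS-bla reporter and treated 16 h at 37 C with compound plus rosiglitazone (50 nM final). Normalized to rosiglitazone and DMSO.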

[24] = target: Thyroid hormone receptor beta (Homo sapiens) (UniProt P10828); test: qHTS assay for small molecule antagonists of thyroid hormone receptor beta signaling (AID 588547; active means well fitted inhibition curve with a large enough effect in the signal ratio, with a control signal flat, not every such curve was filed as active; the % refers to the signal ratio); settings: TR-UAS-bla HEK293, beta-lactamase ratio, antagonist mode, 18 h
How it was run: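 TR-UAS-bla GripTite HEK293 cells in 2% charcoal/dextran FBS medium; compounds 0.59 nM to 92 uM with T3 at 0.4nM final, 18 h at 37 C. Beta-lactamase read by CCF4 fluorescence (460/530 nm); Hill fits gave IC50 and efficacy.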

[25] = qHTS assay for environmental chemicals that activate the Aryl hydrocarbon Receptor (AhR) signaling pathway (AID 651777; active means well fitted curve in the direction sought with a large enough effect; an effect the other way counts as inactive or inconclusive; further: nearly all actives have a fitted effect of over 15% in size; further: potency means the concentration at half of the fitted maximal effect; on activation: % of control where 0% means no effect); settings: 1A2-DRE human hepatoma cells, luciferase, 24 h; activation: stronger effect = higher value
How it was run: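 1A2-DRE human hepatoma reporter line; 1,200 cells/well; cmpd or DMSO 24 h, 37 C/5% CO2; One-Glo 30 min RT; luciferase lum.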

[26] = target: Cytochrome P450 3A4 (Homo sapiens) (UniProt P08684); test: qHTS Assay for Inhibitors and Substrates of Cytochrome P450 3A4 (AID 884; active means well fitted curve in the direction sought with a large enough effect; an effect the other way counts as inactive or inconclusive; further: potency means the concentration at half of the fitted maximal effect; nearly all actives have a fitted effect of over 50% in size)
Sequence of Cytochrome P450 3A4 (Homo sapiens) (P08684 whole entry, looked up): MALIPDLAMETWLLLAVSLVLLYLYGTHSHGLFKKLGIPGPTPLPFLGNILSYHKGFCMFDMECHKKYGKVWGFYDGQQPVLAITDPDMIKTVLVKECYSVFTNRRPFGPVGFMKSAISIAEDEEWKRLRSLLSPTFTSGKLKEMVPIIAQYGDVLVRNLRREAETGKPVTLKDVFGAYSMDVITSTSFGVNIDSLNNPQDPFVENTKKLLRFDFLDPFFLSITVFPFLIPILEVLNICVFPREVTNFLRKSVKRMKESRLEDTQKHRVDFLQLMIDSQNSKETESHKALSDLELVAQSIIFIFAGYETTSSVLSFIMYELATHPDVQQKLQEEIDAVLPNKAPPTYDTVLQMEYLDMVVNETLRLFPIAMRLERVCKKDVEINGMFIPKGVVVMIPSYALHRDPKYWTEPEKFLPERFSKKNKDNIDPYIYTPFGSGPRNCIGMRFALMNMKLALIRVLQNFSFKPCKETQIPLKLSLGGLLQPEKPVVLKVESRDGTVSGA
How it was run: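 Luminescent readout of luciferin produced by CYP3A4 (20 nM) dealkylation of Luciferin-PPXE, 25 uM (its KM). NADPH-driven reaction ran 60 min at RT after 10 min compound preincubation; data scaled to 57 uM ketoconazole as 100% inhibition.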

[27] = target: Cytochrome P450 3A4 (Homo sapiens) (UniProt P08684); test: qHTS Assay for Activators of Cytochrome P450 3A4 (AID 885; active means well fitted curve in the direction sought with a large enough effect; an effect the other way counts as inactive or inconclusive; further: nearly all actives have a fitted effect of over 65% in size)
How it was run: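 Using 20nM recombinant human CYP3A4 in potassium phosphate (200mM), substrate Luciferin-PPXE at 25uM, luminescent luciferin detection followed a 60-min RT NADPH reaction; data scaled to 57 uM ketoconazole.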

[28] = target: Bile acid receptor (Homo sapiens) (UniProt Q96RI1); test: qHTS assay for small molecule agonists of farnesoid X receptor signaling (AID 588527); settings: HEK293T FXR-UAS-bla, beta-lactamase ratio, 16 h; activation: stronger effect = higher value;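 further: series mostly up to about 77 µM; 0% = vehicle basal and 100% = reference agonist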
Sequence of Bile acid receptor (Homo sapiens) (Q96RI1 whole entry, looked up): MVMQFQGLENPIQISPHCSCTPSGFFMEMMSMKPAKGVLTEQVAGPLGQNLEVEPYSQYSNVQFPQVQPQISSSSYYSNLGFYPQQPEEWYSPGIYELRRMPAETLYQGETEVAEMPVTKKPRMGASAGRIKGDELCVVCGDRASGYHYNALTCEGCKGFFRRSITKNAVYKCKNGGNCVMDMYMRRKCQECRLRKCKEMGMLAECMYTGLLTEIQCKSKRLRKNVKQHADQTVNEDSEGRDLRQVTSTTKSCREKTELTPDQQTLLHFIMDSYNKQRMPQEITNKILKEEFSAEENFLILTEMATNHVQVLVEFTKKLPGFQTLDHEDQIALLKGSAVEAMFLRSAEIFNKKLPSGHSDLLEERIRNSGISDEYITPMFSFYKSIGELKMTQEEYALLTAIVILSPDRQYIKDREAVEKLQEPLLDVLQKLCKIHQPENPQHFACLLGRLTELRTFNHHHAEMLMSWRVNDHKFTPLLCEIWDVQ
How it was run: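 Quantitative HTS used FXR-UAS-bla HEK293T cells with 16 h compound incubation at 37 C. EC50 values came from concentration-response curves normalized to chenodeoxycholic acid.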

[29] = target: Nuclear receptor ROR-gamma (Homo sapiens) (UniProt P51449); test: qHTS assay for small molecule antagonists of the retinoid-related orphan receptor gamma (ROR-gamma) signaling pathway (AID 651802; active means well fitted curve in the direction sought with a large enough effect; an effect the other way counts as inactive or inconclusive;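 further: CHO cells with doxycycline-induced ROR-gamma expression; luciferase reporter luminescence driven by ROR response element; series mostly up to about 92 µM; on the % scale 0 is the no-effect control and ±100 the full control effect; nearly all actives have a fitted effect of over 60% in size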)
How it was run: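 Doxycycline-induced reporter activity in engineered CHO cells (TET-inducible ROR, RORE-LUC) was measured by luminescence after 16hr compound exposure at 37C.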

[30] = qHTS assay for small molecule agonists of the antioxidant response element (ARE) signaling pathway (AID 651741; active means well fitted activation curve with a large enough effect in the signal ratio; the % refers to the signal ratio; further: % of control where 0% means no effect)
How it was run: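 HepG2 ARE-bla reporter cells, 2,000/well; 5 h settle at 37 C/5% CO2; compound pin transfer (23 nL, DMSO); 16 h at 37 C; LiveBLAzer B/G FRET substrate, 2 h RT; fluorescence intensity read.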

c1ccc2c(c1)oc1ccccc12
-9.11%: max response [11]
inactive: activation [1] 0.193% | Potency [2] | outcome [3] | Potency [5] | Potency [6] | outcome [7] | Potency [9] | Potency [10] | max response [12] 10.8% | activation [13] -2.47% | activation [14] -1.03% | max response [15] 0.628% | Potency [16] | max response [17] -12.3% | max response [18] -8.74% | Potency [19] | max response [20] -0.589% | outcome [21]
-6.25%: max response [8]
3.99%: max response [4]

CC/C(=N\OC/C=C/Cl)C1=C(O)CC(C2CCOCC2)CC1=O (centres undefined)
inactive: Potency [2] | Potency [5] | Potency [22] | Potency [23] | Potency [6] | outcome [7] | Potency [9] | Potency [10] | max response [12] 3.36% | activity change % (negative = inhibition) [24] -7.66% | activation [13] -3.67% | activation [14] -1.9% | activation [25] 0.936% | max response [15] -0.709% | Potency [16] | max response [17] 1.41% | max response [18] 3.9% | Potency [19] | outcome [21]
0.449%: max response [11]
17.7%: max response [4]
-4.82%: max response [8]

CC(=O)OCc1ccc2c(c1)OCO2
inactive: Potency [27] | activation [28] -1.12%
active: Potency [26] 10 µM

NC(N)=S
inactive: activation [28] -0.31% | Potency [29]

CC1(C)CC(N=C=O)CC(C)(CN=C=O)C1 (centres undefined)
inactive: Potency [27] | activation [28] -0.574% and 2.35%
active: Potency [26] 25.1 µM

CC(C)(C)OOC(C)(C)CCC(C)(C)OOC(C)(C)C
inactive: Potency [2] | Potency [6] | outcome [7] | Potency [9] | Potency [10] | max response [12] -1.22% | Potency [30] | activation [13] 2.86% | max response [15] 0.675% | Potency [16] | max response [17] -14% | max response [18] 0.0033% | Potency [19] | max response [20] -1.16% | outcome [21]
-4.8%: max response [11]

Nc1ccccc1O
active: Potency [25] 12.6 µM
inactive: activation [28] -1.93%

Reference: PubChem BioAssay (NCATS)
